Publication PMC7826789 (International Journal of Molecular Sciences, 2021)

Legend:
Details in all cases: Compound Concentration (nM):1000
KIT-autoinhibited = system: KIT-autoinhibited
KIT = system: KIT
LATS1 = system: LATS1
LATS2 = system: LATS2
LCK = system: LCK
LIMK1 = system: LIMK1
LIMK2 = system: LIMK2
LKB1 = system: T1, LKB1
T1 construct: gene STK11

LOK = system: T2, LOK
T2 construct: gene STK10

LRRK2(G2019S) = system: LRRK2(G2019S)
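Further: KINOMEscan scanMAX binding as percent activity remaining versus control; lower means stronger binding.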

Compound	Percent Control (KIT-autoinhibited) [%]	Percent Control (KIT) [%]	Percent Control (LATS1) [%]	Percent Control (LATS2) [%]	Percent Control (LCK) [%]	Percent Control (LIMK1) [%]	Percent Control (LIMK2) [%]	Percent Control (LKB1) [%]	Percent Control (LOK) [%]	Percent Control (LRRK2(G2019S)) [%]
NS(=O)(=O)c1ccc(N/N=C2\C(=O)Nc3ccc(-c4cnco4)cc32)cc1 [GW276655]	81	58	56	65	89	60	67	100	92	17
CN(C)CCNC(=O)Nc1ccc(N(C)c2ccnc(Nc3ccc(CS(C)(=O)=O)cc3)n2)cc1.Cl [GW830900A]	59	0.1	92	88	93	85	100	83	14	76
O=C(Nc1n[nH]c2nc(-c3ccc(O)cc3)c(Br)cc12)C1CC1 [SB-725317]	86	84	100	94	83	100	100	100	95	96
Cc1cc(O)cc(C)c1/C=C/c1cncc(C(N)=O)c1 [GW435821X]	77	2.1	100	96	25	100	100	100	100	74
CC1=C(C(=O)Nc2ccc3[nH]ncc3c2)C(c2ccc3ccccc3c2)CC(=O)N1 (stereo not drawn) [GSK270822A]	100	80	66	7	33	100	88	100	100	77
CN1CCN(C(=O)c2ccc(NC(=O)Nc3ccc(N(C)c4ccnc(Nc5ccc(CS(C)(=O)=O)cc5)n4)cc3)cc2)CC1.Cl [GW830263A]	35	0	68	59	85	61	43	76	0.4	71
Cl.O=C(O[C@H]1CN[C@H](C#Cc2cc3ncnc(Nc4ccc5c(cnn5Cc5ccccc5)c4)c3s2)C1)N1CCOCC1 [GSK200398A]	96	100	100	100	81	100	100	100	63	84
Cl.O=S1CCN(Cc2ccc(-c3ccc4ncnc(Nc5ccc(OCc6ccccc6)c(F)c5)c4c3)o2)CC1 [GW576924A]	100	100	100	100	100	100	100	100	100	100
C[C@@H](Oc1cc(-n2cnc3ccc(OC4CCN(C)CC4)cc32)sc1C(N)=O)c1ccccc1Cl [GSK579289A]	81	32	100	65	82	100	100	100	3.3	75
COc1cc2ncnc(Nc3ccc4c(cnn4Cc4ccccc4)c3)c2cc1OC.Cl [GW282449A]	100	100	100	100	23	95	100	100	13	100
NS(=O)(=O)c1ccc(Nc2ncc(-c3ccccc3)o2)cc1 [GW572399X]	31	30	100	100	100	100	100	87	100	78
Cl.O=C(Nc1ccc(Oc2ccc3[nH]c(NC(=O)c4ccco4)nc3c2)cc1)Nc1cc(C(F)(F)F)ccc1F [GW683134A]	83	0.4	100	97	6.3	76	84	87	0.1	66
COc1cccc(-n2ncc3c(N/N=C/c4ccncc4)ncnc32)c1 [GW784752X]	100	91	100	100	35	99	100	100	100	96
CCc1ccc(Oc2nccc(-c3c(-c4ccc(F)cc4)ncn3C3CCNCC3)n2)cc1 [SB-242719]	100	83	100	70	74	75	100	84	97	83
NS(=O)(=O)c1ccc(N/N=C2\C(=O)Nc3ccc(C(=O)NCCc4c[nH]cn4)cc32)cc1 [GW300660X]	93	100	100	100	100	100	100	100	100	71
